Bioassay records from PubChem.
SMN2 splice up = enhancers of SMN2 splice variant expression; HEK293 SMN2-luciferase splicing reporter, luminescence, 30-36 h; Potency, µM (highest dose often 46.1 µM), usual class: activators; hit rate 2.8% among 210,000; further: nearly all actives have a fitted effect of over 55% in size
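HEK293 cells carry an SMN2 […]–luciferase reporter in which exon 7 inclusion puts luciferase in frame. Cells were plated 10-12 h before compound addition, then incubated 30-36 h at 37C. ONE-Glo luminescence was read; sodium butyrate at 4.5 mM final served as control.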
ELG1 genotoxic = genotoxicity induction in ELG1-luciferase HEK293T cells | hit rate 1.3% among 330,000 | AID 504466 | Potency, µM (top dose mostly 46 µM), hits mostly activators | HEK293T ELG1-luciferase reporter, luminescence, 16 h; further: nearly all actives have a fitted effect of over 60% in size
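16 hr compound incubation (37 °C, 5% CO2) of HEK293T cells carrying luciferase-tagged ELG1; luciferase then measured by ONE-Glo luminescence after 30 min at RT.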
Rab9 promoter act = activates the Rab9 promoter. AID 485297. Potency, µM (top dose mostly 9.22 µM), actives largely listed as activators. hit rate 2.8% among 320,000. Huh7 Rab9 promoter-luciferase reporter, luminescence, 24 h; further: nearly all actives have a fitted effect of over 60% in size
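Steps: seed 1500 Huh7 Rab9-luc cells per well, rest 2 h at 37 °C; add compound in DMSO; incubate 24 h; add luciferase reagent, 10 min ambient; read luminescence.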
FLuc counter = counter-screen for miR-21 project: firefly luciferase inhibitors or activators. P08659. purified FLuc, Km substrates, luminescence inhibition. Potency, µM (top dose mostly 57.5 µM), hits mostly inhibitors. hit rate 6.9% among 360,000. AID 588342; further: nearly all actives have a fitted effect of over 55% in size
Target sequence (P08659 whole entry, looked up): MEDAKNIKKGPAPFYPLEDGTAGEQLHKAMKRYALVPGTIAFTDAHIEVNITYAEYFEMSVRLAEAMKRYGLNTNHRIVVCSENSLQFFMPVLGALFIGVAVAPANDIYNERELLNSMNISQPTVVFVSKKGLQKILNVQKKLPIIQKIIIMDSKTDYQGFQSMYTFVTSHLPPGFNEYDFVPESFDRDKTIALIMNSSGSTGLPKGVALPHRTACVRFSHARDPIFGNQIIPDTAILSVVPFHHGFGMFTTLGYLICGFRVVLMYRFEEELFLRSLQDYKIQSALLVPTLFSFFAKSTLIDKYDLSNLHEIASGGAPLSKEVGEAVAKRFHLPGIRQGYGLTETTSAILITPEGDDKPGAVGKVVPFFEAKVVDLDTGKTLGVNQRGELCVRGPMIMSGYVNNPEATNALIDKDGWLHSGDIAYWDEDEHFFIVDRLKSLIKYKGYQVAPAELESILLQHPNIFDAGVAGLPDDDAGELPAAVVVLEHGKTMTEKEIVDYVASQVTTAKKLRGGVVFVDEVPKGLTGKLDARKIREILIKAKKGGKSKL
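Purified P. pyralis luciferase, 10 nM final, with Km-level 10 uM D-luciferin and 10 uM ATP in 50 mM Tris acetate pH 7.5, 10 mM Mg acetate, 0.01% Tween-20, 0.05% BSA; 6-point qHTS titration about 60 µM downward; luminescence read.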
NPC1 prom act = activators of NPC1 promoter. Huh7 NPC1 promoter luciferase reporter, 24 h. Potency, µM (highest dose often 9.22 µM), actives largely listed as activators. hit rate 2.4% among 320,000; further: nearly all actives have a fitted effect of over 60% in size
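Huh7 cells stably carrying NPC1 promoter–luciferase, plated in Opti-MEM with 10% FBS for 2 h, were exposed to compound in DMSO for 24 h at 37 °C; luciferase reagent was added for 10 min and luminescence read.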
Numbers stand for hits; 0 = inactive; ? = inconclusive; - = no result given. Only some compounds are listed: those with a hit (about 7.5% of all), similar ones and a draw of the others. The call rests on the fitted dose curve; in most records, active means well fitted curve in the direction sought with a large enough effect; inconclusive means small, poorly fitted or top-dose-only effect, or another doubt; inactive means no such curve, though single readings can be large; an effect the other way counts as inactive or inconclusive.

SMILES	SMN2 splice up	ELG1 genotoxic	Rab9 promoter act	FLuc counter	NPC1 prom act
COc1ccc2oc(C(=O)Nc3ccccn3)c(C)c2c1	-	?	4µM	0.6µM	?
Cc1ccc(C(=O)NCC(=O)NC23CC4CC(CC(C4)C2)C3)cc1	-	16µM	?	0	0
O=c1c(C=NCc2cccnc2)c(C(F)(F)F)[nH]n1-c1nc2ccccc2s1	-	0	0	0	0
O=C(O)c1cc(-c2ccc3c(c2)OCO3)nc2ccc(Cl)cc12	-	0	0	2.4µM	0
O=C(O)C(=O)/C(=C\c1ccccc1)c1ccc2ccccc2n1	-	9.2µM	0	0	0
CS(=O)(=O)N(CC(=O)O)c1cccc(Cl)c1	?	0	0	0	0
Cc1ccc(C(=O)N/N=C/c2ccoc2)cc1C	-	?	?	27µM	?
O=C(O)CSc1ncnc2scc(-c3ccccc3)c12	-	0	0	0	0
COc1cccc(-c2cc(C(=O)Nc3nc4ccccc4s3)c3ccccc3n2)c1	0	0	0	16.9µM	0
O=C(NNC(=S)Nc1ccccc1)NNC(=S)Nc1ccccc1	0	0	0	0	0
Cc1ccc(Cl)cc1NC(c1ccc(F)cc1)c1nnc(-c2ccccc2)o1 (configuration not stated)	-	-	-	0	-
Cc1cc(=O)n2[nH]c(-c3ccccc3Cl)cc2n1	0	0	0	23.9µM	0
Cn1c(SCC(=O)N/N=C/c2ccc([N+](=O)[O-])s2)nnc1-c1ccccc1	0	0	0	0	0
Cc1cccc(NC(=O)NCc2ccc3[nH]c(C)cc3c2)c1	0	?	?	19µM	?
Cc1cc(C)n(CCc2nc(-c3ccc(F)cc3)cs2)n1	-	0	0	0	0
CCOc1ccccc1C(=O)NC(C(=O)Nc1ccccc1N1CCOCC1)C(C)C (configuration not stated)	0	0	0	0	0
O=C(NC1CCCC1)c1cc(-c2ccc(F)cc2)on1	-	4.61µM	1.78µM	4.78µM	1µM
COc1ccc(-c2c(C)oc3c(CN4CCN(C)CC4)c(O)ccc3c2=O)cc1	0	0	0	0	0
Cc1c(-c2ccc(F)cc2)[n+](=O)c(-c2ccc(F)cc2)c(C)n1[O-]	0	0	0	0	0
N/C(=N\OC(=O)c1ccc(F)cc1)c1ccccc1	0	?	?	0.169µM	?
CSc1cccc(NC(C)=O)c1	0	0	0	0	0
Cc1nc(SCC(=O)Nc2nccs2)c(C#N)c(C)c1C	-	?	0.562µM	1.07µM	?
COc1ccc(Nc2nccc(-c3ccc(C#N)cc3)n2)cc1	-	0	0	0	0
COc1ccccc1/C=C/C(=O)Nc1ccc2c(c1)CCC2	12.6µM	?	1.78µM	4.26µM	3.16µM
O=C(COc1ccccc1C(=O)c1cnn(-c2ccccc2)c1)Nc1ccc2ccccc2c1	13µM	0	?	1.5µM	?
SMILES	SMN2 splice up	ELG1 genotoxic	Rab9 promoter act	FLuc counter	NPC1 prom act
O=C(CSc1nnc(-c2ccco2)o1)N1CCCCC1	-	0	3.16µM	?	?
COc1ccc(NC(=O)Cn2c(=O)n(Cc3ccccc3)c(=O)c3oc4ccccc4c32)cc1Cl	-	-	-	2.4µM	-
O=C(Nc1ccccc1)c1cn2ccccc2n1	-	?	0.2µM	0.95µM	0.32µM
Cc1cccc(C(=O)Nc2ccc(C(=O)N/N=C/c3ccc4c(c3)OCO4)cc2)c1	-	0	0	0	0
COc1ccc(C(=O)CN2C(=O)c3ccccc3S2(=O)=O)cc1	-	0	?	13.5µM	0
Cc1ccc(-c2nc3[nH]c(=O)cc(NC(=O)c4cccs4)n3n2)cc1	-	0	0	13µM	0
Cc1ccc(S(=O)(=O)N2CCN(C(=O)Cc3ccsc3)CC2)c(C)c1	-	0	0	0	0
O=C(Nc1ccncc1)c1cccc(S(=O)(=O)N2CCc3ccccc32)c1	-	0	0	0	0
N#C/C(=C\c1ccc(OCc2cccc(C(=O)O)c2)cc1)C(=O)NCc1ccco1	-	?	0.1µM	30.1µM	0.355µM
CO/N=C/NC(=O)c1c(OC)ccnc1Oc1ccc(Cl)cc1	0	0	?	0	0
COc1ccccc1/C=C(\NC(=O)c1cccc(C)c1)C(=O)Nc1ccccn1	-	0	0	0	0
